# Screening results: PubChem, National Center for Advancing Translational Sciences (NCATS)
# BAZ2B inh: blocks human BAZ2B; Q9UIF8; 360,000 compounds, 4.4% hits; Potency, µM (highest dose often 114 µM), without a hit: at the top dose activity change, negative = inhibition, actives largely listed as inhibitors; AlphaScreen BAZ2B-H3K14Ac peptide displacement; further: on the % scale 0 is the no-effect control and ±100 the full control effect; nearly all actives have a fitted effect of over 60% in size
#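 Protein-peptide AlphaScreen: BAZ2B 50 nM, b-H3K14Ac 50 nM, 1x PBS pH 7.4 + 0.01% Tween-20. Preincubation 30 min RT; cpd 30 min RT (top 110 uM); beads 20 min RT, light-protected.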
# PLK1 PBD block: PLK1 (human) polo-box domain binding inhibition. P53350. Plk1 PBD binding of FITC phosphopeptide, fluorescence polarization. Potency, µM, for inactives: max response, negative = inhibition, hits mostly inhibitors. 360,000 compounds, 2.8% hits. AID 720504; further: series mostly up to about 57 µM; on the % scale 0 is the no-effect control and ±100 the full control effect; nearly all actives have a fitted effect of over 65% in size
# HP1b binding inh: HP1-beta chromodomain-methylated histone interaction inhibition; P83916; AlphaScreen HP1-beta / biotin-H3K9me3 peptide binding; Potency, µM (highest dose often 114 µM), for the others: at the highest dose activity change, negative = inhibition, usual class: inhibitors; 390,000 compounds, 0.56% hits; further: nearly all actives have a fitted effect of over 70% in size
#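 HP1-beta protein (50 nM final) preincubated 30 min at room temperature with biotinylated H3(1-18)K9me3 peptide (50 nM) in PBS pH 7.4, 0.01% Tween-20, then compound added for 30 min. AlphaScreen streptavidin donor/nickel chelate acceptor beads (10 ug/mL final), 30 min dark, luminescence read.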
# G9a inh: blocks human histone lysine methyltransferase G9a; G9a H3K9 monomethylation, AlphaScreen, 2 h; 350,000 compounds, 8.8% hits; Potency, µM (series often up to 102 µM), without a hit: top-dose activity, negative = inhibition, hits mostly inhibitors; AID 504332; further: on the % scale 0 is the no-effect control and ±100 the full control effect; nearly all actives have a fitted effect of over 75% in size
#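 Quantitative HTS format: methyltransferase activity on a biotin-tagged H3K9 peptide is measured by AlphaScreen, using a rabbit anti-monomethyl-H3K9 antibody with streptavidin donor and anti-IgG acceptor beads. Final levels are 20 nM enzyme, 500 nM peptide, 20 uM SAM; 2 h RT.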
# JMJD2A Tudor inh: inhibitors of human JMJD2A Tudor domain | AlphaScreen JMJD2A-Tudor / H3K4me3 peptide binding | Potency, µM (highest dose often 114 µM), for inactives: top-dose activity change, negative = inhibition, usual class: inhibitors | AID 504339 | O75164 | 390,000 compounds, 4.4% hits; further: on the % scale 0 is the no-effect control and ±100 the full control effect; nearly all actives have a fitted effect of over 50% in size
# Target sequence (O75164 whole entry, looked up, the tested form may be a part): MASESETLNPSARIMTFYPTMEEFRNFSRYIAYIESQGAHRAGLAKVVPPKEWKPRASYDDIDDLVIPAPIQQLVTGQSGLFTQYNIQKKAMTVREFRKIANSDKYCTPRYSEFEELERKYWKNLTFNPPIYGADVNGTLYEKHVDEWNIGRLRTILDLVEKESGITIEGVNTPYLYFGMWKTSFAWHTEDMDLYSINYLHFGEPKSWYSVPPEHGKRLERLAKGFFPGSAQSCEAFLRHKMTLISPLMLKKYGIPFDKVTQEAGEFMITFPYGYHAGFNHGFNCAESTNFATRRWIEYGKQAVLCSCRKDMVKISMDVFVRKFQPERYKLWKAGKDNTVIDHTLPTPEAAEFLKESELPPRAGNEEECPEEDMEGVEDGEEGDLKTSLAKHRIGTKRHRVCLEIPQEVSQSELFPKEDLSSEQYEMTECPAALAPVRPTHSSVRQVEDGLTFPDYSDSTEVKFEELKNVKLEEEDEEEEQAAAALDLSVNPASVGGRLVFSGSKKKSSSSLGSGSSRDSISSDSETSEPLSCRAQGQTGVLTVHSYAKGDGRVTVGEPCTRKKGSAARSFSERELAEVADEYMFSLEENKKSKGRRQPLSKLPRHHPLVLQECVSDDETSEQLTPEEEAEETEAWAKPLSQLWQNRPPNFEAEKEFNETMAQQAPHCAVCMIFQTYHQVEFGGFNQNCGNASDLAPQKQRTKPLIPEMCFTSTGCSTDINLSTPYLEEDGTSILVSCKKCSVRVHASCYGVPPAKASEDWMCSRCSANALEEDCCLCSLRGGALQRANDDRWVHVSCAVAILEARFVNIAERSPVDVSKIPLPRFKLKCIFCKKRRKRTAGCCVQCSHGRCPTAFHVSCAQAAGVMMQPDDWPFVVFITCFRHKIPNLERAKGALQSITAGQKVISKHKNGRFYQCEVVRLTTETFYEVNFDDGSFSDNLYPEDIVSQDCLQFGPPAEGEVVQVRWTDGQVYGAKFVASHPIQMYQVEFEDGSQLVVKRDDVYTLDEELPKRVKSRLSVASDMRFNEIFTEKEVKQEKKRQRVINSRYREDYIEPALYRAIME
# Sfp inh: inhibitors of Bacillus subtilis Sfp phosphopantetheinyl transferase; Q9F4F7; Biochemical Sfp PPTase activity, qHTS; Potency, µM, inactives show largest response in the series, negative = inhibition, usual class: inhibitors; 310,000 compounds, 3.5% hits; AID 1490;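 further: the enzyme is Sfp with the accession as filed and its product quenches rhodamine fluorescence; 0% = enzyme reaction without inhibitor and -100% = no enzyme wells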
#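 Step 1, compound plus 15 nM Sfp-PPTase, 15 min, room temperature. Step 2, add rhodamine-CoA (5 uM) and BHQ-2-YbbR (12.5 uM). Step 3, read 525/598 nm fluorescence at 0 and 30 min.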
# * hit, by the source's call; u = inconclusive; x = no result shown; ! = not confirmed by another sample; [ ] = dose if it differs, or a comment. Hits are enriched below; roughly 12% of the tested compounds scored in any of these assays. The call rests on the fitted dose curve; in most records, active means well fitted curve in the direction sought with a large enough effect; inconclusive means small, poorly fitted or top-dose-only effect, or another doubt; inactive means no such curve, though single readings can be large; an effect the other way counts as inactive or inconclusive. Potency means the concentration at half of the fitted maximal effect.
SMILES,BAZ2B inh,PLK1 PBD block,HP1b binding inh,G9a inh,JMJD2A Tudor inh,Sfp inh
CC(=O)[C@H]1CC[C@H]2C3CC[C@H]4C[C@](C)(O)CC[C@]4(C)C3CC[C@]12C (some centres not stated),x,x,x,x,x,2%
CCN1CCN(C(=O)Cc2c(C)n(C(=O)c3ccc(Cl)cc3)c3ccc(OC)cc23)CC1,71µM*,-11%,28%,50µM*,-35%,-12%
O=C(C[N+]12CCC(CC1)C(OC(=O)c1ccccc1)C2)c1ccc([N+](=O)[O-])cc1 (configuration not stated),-4%,-7%,32%,x,-10%,-1%
COc1ccccc1N=c1scc(-c2ccc(S(=O)(=O)N3CCCC3)cc2)n1C,8.9µM*,x,u,10µM*,u,x
O=C1CC2OCC=C3CN4CCC56c7ccccc7N1C5[C@H]2[C@H]3C[C@H]46 (some centres not stated) (tested in a mixture with another compound),x,x,x,-34%[12.7 µM],x,22%
O=C(O)c1nn(Cc2ccc(Cl)cc2Cl)c2ccccc12,1%,-17%,31%,2.2µM*!,-10%,5%
O=C(/C=C/c1ccccc1)NC(=S)N1C[C@H]2C[C@H](C1)c1cccc(=O)n1C2,-2%,u,9%,32µM*,-24%,-15%
COc1ccccc1N1C(=O)NC(=O)C2(Cc3cc(C)ccc3N(C)C2)C1=O (configuration not stated),-5%,-18%,30%,8.9µM*,-30%,-17%
COP(=S)(OC)SCN1C(=O)c2ccccc2C1=O,-6%,21µM*,15%,16µM*,-14%,35µM*
CCCCCNc1c(C(=O)OCC)c(=O)[nH]c2ccccc12,9%,27µM*,-14%,2%[59 µM],56µM*,-14%
CC(=O)Nc1nc(CCl)cs1,-19%,-23%,32%,20µM*,-30%,-6%
CCOC(=O)c1c(/N=C/C2C(=O)NC(=S)NC2=O)sc(C)c1C,-10%,x,x,35µM*,x,25µM*
c1ccc2c(N3CCNCC3)cccc2c1,x,-7%,51%,17µM*!,-16%,-9%
O=[N+]([O-])c1ccc([As](=O)(O)O)cc1,x,x,x,u,x,5%
CCOc1ccc(CN(CCc2ccc3c(c2)OCO3)Cc2cccc(OC)c2)cc1,32µM*,x,u,2.2µM*,6.3µM*,x
CCCC1=Nc2cc(C(=O)NC3CCC(C)CC3)ccc2Sc2ccccc21 (configuration not stated),-10%,x,19%,-7%[59 µM],-17%,x
CC(C)C[C@H](NC(=O)[C@H](Cc1ccccc1)NC(=O)CNC(=O)[C@@H](NC(=O)[C@@H](N)Cc1ccc(O)cc1)[C@H](C)O)C(=O)N[C@H](C(=O)O)[C@H](C)O,x,x,x,33%[59 µM],x,-10%
CCCCCCN1CCN(c2ccc(Cl)cc2)CC1,45µM*,-5%,u,u,u,-23%
CCC1(CC)C(=O)NC(=O)NC1=O,x,x,x,30%[59 µM],x,13%
O=c1[nH]c(=S)n(C2CC2)c(O)c1/C=N/Nc1ccccc1,-34%,-14%,-1%,1.4µM*,u,50µM*
CCC(C)C(=O)OC1C(O)C2C(CN3CC(C)CCC3[C@]2(C)O)C2C[C@]34O[C@@]5(O)C(OC(=O)C(C)(O)C(C)O)CCC3(C)C5C(OC(C)=O)C(OC(C)=O)C4[C@@]21O (some centres not stated),x,x,x,5%[2.33 µM],x,-3%
CCOC(=O)C(NC(C)=O)C(OC(C)=O)c1cccc(N(CCCl)CCCl)c1 (configuration not stated),-18%,-1%,18%,14µM*,-15%,2%
N[C@@H](Cc1ccc(N(CCCl)CCCl)cc1)C(=O)O,-27%,-11%,25%,7.9µM*,-27%,u
Cc1cc(C(=O)OCC(=O)Nc2ccccc2F)c(C)n1C1CC1,-39%,-3%,1%,50µM*,-24%,x
COc1ccccc1OCC#CCN1CCCC(C)C1 (configuration not stated),25µM*,-1%,u,x,11µM*,0%
SMILES,BAZ2B inh,PLK1 PBD block,HP1b binding inh,G9a inh,JMJD2A Tudor inh,Sfp inh
C#CC(C)(O)CC (configuration not stated),x,x,x,5%[12.7 µM],x,-2%
COc1ccc(N2CCN(C(=O)c3cc(=O)[nH]c4ccccc34)CC2)cc1,u,27µM*,-16%,u,-9%[11.4 µM],6%
O=C(Cc1ccc(N(CCCl)CCCl)cc1)NC(Cc1ccc(Cl)cc1)C(=O)O (configuration not stated),-9%,-9%,45%,u,-10%,12%
Cc1[nH]n(-c2ccccc2)c(=O)c1C(c1ccc([N+](=O)[O-])cc1)c1c(C)[nH]n(-c2ccccc2)c1=O,40µM*,7.5µM*,35µM*,11µM*,18µM*,-11%
CN1C(=O)C(C2(C#N)CCCCC2)C(=O)N(C)C1=O,12%,-14%,42%,50µM*,-11%,10%
CCN1CCN(C(=O)COc2ccc(S(=O)(=O)Nc3ccc(Cl)cc3)cc2)CC1,-18%,-4%,26%,8%,-14%,-9%
CCN(CC)C(=O)N[C@H]1C=C2c3cccc4[nH]cc(c34)C[C@@H]2N(C)C1,x,x,x,u,x,4%
Cc1cccc(-n2c(O)c(/C=C3/C(c4ccccc4)=Nc4ccccc43)c(=O)[nH]c2=O)c1,40µM*,13µM*,-10%,u,u,-16%
O=C1NC(c2cccnc2)Nc2sc3c(c21)CCCC3 (configuration not stated),9%,u,49%,u,-26%,-23%
O=C1NC(=O)C(=CCc2ccccc2)C(=O)N1,x,0%,62%,x,-8%,x
CN(C)[C@@H]1C(=O)C(C(N)=O)=C(O)[C@]2(O)C(=O)C3=C(O)c4c(O)cccc4[C@@](C)(O)[C@H]3[C@H](O)[C@@H]12,x,x,x,5µM*,x,-2%
Cn1cc(C=C2C(=O)NC(=O)NC2=O)c2ccccc21,-8%,24µM*,28%,-24%,u,-28%
O=C(Oc1ccccc1)N1CCC[C@@]2(CCN(Cc3nccs3)C2)C1,x,x,x,-6%[12.7 µM],x,20%
OC(Cn1cncn1)(Cn1cncn1)c1ccc(F)cc1F,x,-6%,68%,-23%[2.33 µM],1%,7%
CCC(=NCCN1CCOCC1)c1c(O)n(-c2ccccc2C)c(=O)[nH]c1=O,-37%,-11%,73%,28µM*,-25%,-26%
COC(=O)C(O)C(O)(CCC(C)C)C(=O)OC1C(OC)=CC23CCCN2CCc2cc4c(cc2C13)OCO4 (configuration not stated),x,x,x,31%[59 µM],x,11%
CCCCN1C(=O)/C(=C/c2ccc(N(C)C)cc2)C(=O)N(Cc2ccco2)C1=O,u,u,-17%,-4%[12.7 µM],u,-18%
CCc1ccccc1N1C(=O)NC(=O)/C(=C\c2cc(C)n(C)c2C)C1=O,-4%,-15%,u,9%[59 µM],-15%,3%
COc1ccc(-c2noc(=O)n2Cc2cc(C)ccc2C)cc1,-20%,1%,56%,-3%,42%,13%
CC1CCN(c2ccccc2NC(=O)c2cc3ccccc3o2)CC1,7%,-9%,86%,103%,29%,4%
CCc1ccccc1NC(=O)NNS(=O)(=O)c1cc(C)ccc1C,0%,6%,21%,58%,-14%,5%
CC/C(=N\Nc1ccccc1)c1c(O)[nH]c(=O)[nH]c1=O,0%,7%,29%,45µM*,-19%,6%
O=C1CS[C@@H](c2ccccc2Cl)c2cc(Cl)ccc2N1,x,x,x,x,x,-2%
CSc1ccc(Cl)c(C(=O)OCC(=O)N2CCN(C(=O)c3ccco3)CC2)c1,-7%,-6%,35%,u,-21%,x
Cc1ccccc1CN1CCN(C(=O)Cc2ccccc2)CC1,25µM*,-10%,22µM*,16µM*,11µM*,-3%
